The structures appear in SMILES notation. Results filed as inconclusive are left out. A call without a number means that no potency is given here. The source holds several records for some structures; these can differ, active in one and inactive in another. Activity calls are given as the source filed them. Calls come from the whole dose curve; as a rule, active = well fitted cell-killing curve with a large enough effect in the repeat runs; inconclusive = weak or mixed curves, or effect the other way; inactive = flat fitted curve, though single readings scatter.
Note: nearly all actives have a fitted effect of over 50% in size.

The first assay is described as follows: qHTS assay to identify small molecule HDAC inhibitors - cell viability counter screen (AID 1259365). The note with it: HCT-116 viability, CellTiter-Glo ATP luminescence, 2 h; series mostly up to 92.4 µM; activity change, negative = cytotoxicity: at the top concentration. Summed up: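 HCT-116 (wild type), 1,500 cells/well, overnight 37C/5% CO2; compound in DMSO 2hr; CellTiter-Glo 30min RT; luminescence read.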
(Quantitative high-throughput screening tests each substance at several concentrations.)
As for `CN(C)CCC#N`, the result was inactive.

Consider `CCCOC(=O)c1ccccc1C(=O)OCCC`, for which the compound was called inactive.

`CNC(=O)Oc1cccc2ccccc12`: the compound was called inactive.

With `O=C(O)C1C(C(=O)O)C2(Cl)C(Cl)=C(Cl)C1(Cl)C2(Cl)Cl` (stereo not given), the result was inactive.

On to `c1ccc2c(c1)CCCC2`, for which the compound was classed as inactive.

Turning to `O=[N+]([O-])c1ccc(Cl)cc1`, the outcome was inactive.

`CC(C)(C)C(=O)CCl`: the result was inactive.

For the compound `Nc1nc(N)nc(NC2CC2)n1`, the result was inactive.

As to `CN(C)C(=O)C(c1ccccc1)c1ccccc1`, the outcome was inactive.

Take `C/C=C/c1ccc2c(c1)OCO2`: the result was inactive.

Turning to `COP(=S)(OC)SCN1C(=O)c2ccccc2C1=O`, the compound was called inactive.

For `CC[N+](=O)[O-]`, the result was inactive.

For the compound `Sc1ccccc1`, the compound was called inactive.

Take `CCSC(=O)N1CCCCCC1`: the call was inactive.

Regarding `Cl[C@H]1OCCO[C@@H]1Cl`, the outcome was inactive.

Turning to `C=CC(=O)OCC(CC)CCCC` (stereo not given), the compound was classed as inactive.

In the case of `O=[N+]([O-])c1cc([As](=O)(O)O)ccc1O`, the outcome was inactive.

Take `CCOc1ccc(N)cc1`: the outcome was inactive.

For the compound `Nc1ccc(N)cc1`, the compound was called inactive.

`CCNc1nc(Cl)nc(NC(C)C)n1`: the result was inactive.

As for `C=CC#N`, the compound was classed as inactive.

For the compound `C=C(C)C(=O)OCC(CC)CCCC` (stereo not given), the compound was called inactive.

For the compound `Cc1cc(Cl)ccc1OC(C)C(=O)O` (stereo not given), the compound was called inactive.

Consider `CCCCC(CC)C(=O)Cl` (stereo not given), for which the result was inactive.

Turning to `COc1cc(-c2ccc(N)c(OC)c2)ccc1N`, the compound was called inactive.

On to `O=P1(NCCCl)OCCCN1CCCl` (stereo not given), for which the compound was called inactive.

In the case of `O=C(O)C(Br)Br`, the compound was called inactive.

Regarding `Cc1cccc(C)c1NC(=O)CN1CCCC1=O`, the result was inactive.

With `[N-]=[N+]=CC(=O)OC[C@H](N)C(=O)O`, the compound was classed as inactive.

Take `OCc1ccco1`: the result was inactive.

The nature of a further assay: qHTS assay to identify small molecule agonists of the sonic hedgehog signaling (Shh) pathway - cell viability counter screen (AID 1259366). Note: potency is the fitted concentration of half-maximal effect. The note with it: NIH/3T3 Gli1-Luc viability, CellTiter-Fluor, 24 h; series mostly up to 92.4 µM; viability change, negative = cytotoxic: at the top concentration. The method in brief:
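CellTiter-Fluor fluorescence read-out, 1 hr at 37C, added after 23hr compound exposure. Cells: 3T3 Gli1-Luc, an NIH/3T3 clone with stably integrated Gli1-Luc reporter, plated 4hr before compound.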
Regarding `CN(C)CCC#N`, the Potency result was “inactive”.

As to `CCCOC(=O)c1ccccc1C(=O)OCCC`, the Potency result is “inactive”.

Consider `CNC(=O)Oc1cccc2ccccc12`, for which the Potency entry was “inactive”.

On to `O=C(O)C1C(C(=O)O)C2(Cl)C(Cl)=C(Cl)C1(Cl)C2(Cl)Cl` (stereo not given), for which the Potency result is “inactive”.

As to `c1ccc2c(c1)CCCC2`, the Potency result was “inactive”.

`O=[N+]([O-])c1ccc(Cl)cc1`: the Potency result was “inactive”.

`CC(C)(C)C(=O)CCl`: the Potency entry was “inactive”.

As for `Nc1nc(N)nc(NC2CC2)n1`, the Potency result is “inactive”.

For the compound `CN(C)C(=O)C(c1ccccc1)c1ccccc1`, the Potency entry is “inactive”.

Take `C/C=C/c1ccc2c(c1)OCO2`: the Potency result was “inactive”.

Take `COP(=S)(OC)SCN1C(=O)c2ccccc2C1=O`: the Potency entry is “inactive”.

Regarding `CC[N+](=O)[O-]`, the Potency entry is “inactive”.

Take `Sc1ccccc1`: the Potency entry was “inactive”.

As for `CCSC(=O)N1CCCCCC1`, the Potency result was “inactive”.

As for `Cl[C@H]1OCCO[C@@H]1Cl`, the Potency result was “inactive”.

For `C=CC(=O)OCC(CC)CCCC` (stereo not given), the Potency result was “inactive”.

As to `O=[N+]([O-])c1cc([As](=O)(O)O)ccc1O`, the Potency result was “inactive”.

Consider `CCOc1ccc(N)cc1`, for which the Potency entry was “inactive”.

On to `Nc1ccc(N)cc1`, for which the Potency was 61.4 µM (active) and inactive.

`CCNc1nc(Cl)nc(NC(C)C)n1`: the Potency entry is “inactive”.

Consider `C=CC#N`, for which the Potency entry was “inactive”.

For the compound `C=C(C)C(=O)OCC(CC)CCCC` (stereo not given), the Potency entry was “inactive”.

For the compound `Cc1cc(Cl)ccc1OC(C)C(=O)O` (stereo not given), the Potency result is “inactive”.

With `CCCCC(CC)C(=O)Cl` (stereo not given), the Potency result is “inactive”.

Take `COc1cc(-c2ccc(N)c(OC)c2)ccc1N`: the “viability change, negative = cytotoxic” value is -14.4% (inactive).

As for `O=P1(NCCCl)OCCCN1CCCl` (stereo not given), the Potency entry is “inactive”.

Regarding `O=C(O)C(Br)Br`, the Potency result was “inactive”.

As for `Cc1cccc(C)c1NC(=O)CN1CCCC1=O`, the Potency result was “inactive”.

With `[N-]=[N+]=CC(=O)OC[C@H](N)C(=O)O`, the Potency result is “inactive”.

For `OCc1ccco1`, the Potency result was “inactive”.

Values taken from PubChem BioAssay (Tox21).
